According to the supplement of paper PMC10127200:
Where a name gives a salt, the structure may show the parent alone.

Tests used:
Assay in all cases: Euclidean distance of Cell Painting phenotypic profile (signed KS, 77 features) to DMSO centroid (dimensionless distance); 5 or 10 uM (library dependent); higher = stronger phenotypic change vs DMSO (phenoactivity)
Conditions in all cases: 48 h
786-O = tested on: 786-O
How it was run: (§1)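 Stained cells were imaged confocally at 20X with 9 fields per well, after 48 h of exposure to library compounds at 10 or 5 uM (set by library; 0.1% DMSO final). The cells were five cancer lines and a healthy fibroblast line. From the images, Harmony extracted 77 features, each expressed as a signed Kolmogorov-Smirnov statistic relative to same-plate vehicle wells. Phenoactivity is measured as Euclidean distance to the median vehicle profile, using plate-position-corrected, correlation-weighted profiles averaged across replicates at the top dose.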

A549 = tested on: A549
How it was run: as §1

DU145 = tested on: DU145
How it was run: as §1

FB = tested on: FB
How it was run: as §1

HEPG2 = tested on: HEPG2
How it was run: as §1

OVCAR4 = tested on: OVCAR4
How it was run: as §1

Row | SMILES | Euclidean distance (786-O) | Euclidean distance (A549) | Euclidean distance (DU145) | Euclidean distance (FB) | Euclidean distance (HEPG2) | Euclidean distance (OVCAR4)
1 | N[C@@H]1c2cccnc2[C@H](OC(=O)N2CCC(n3c(=O)[nH]c4ncccc43)CC2)CC[C@H]1c1cccc(F)c1F | 1.04 | 0.68 | 0.986 | 1.29 | 0.768 | 1.31
2 | CC(NCCC(c1ccccc1)c1ccccc1)c1ccccc1 (configuration not stated) [Fendiline hydrochloride] | 1.96 | 2.16 | 1.45 | 1.24 | 2.42 | 1.41
3 | Cc1c(F)cccc1NC(=O)Nc1ccc(Cl)c(S(=O)(=O)[C@H]2CCCNC2)c1O | 1.18 | 0.479 | 0.758 | 1.15 | 0.926 | 1.49
4 | O=C(O)c1cccc(-c2noc(-c3ccccc3F)n2)c1 [Ataluren (PTC124)] | 1.05 | 0.791 | 1.17 | 1.13 | 0.816 | 1.51
5 | COC(=O)C1=C(C)NC(C)=C(C(=O)OC(C)(C)CN(C)CCC(c2ccccc2)c2ccccc2)C1c1cccc([N+](=O)[O-])c1 (configuration not stated) [Lercanidipine] | 1.59 | 2.38 | 1.1 | 1.31 | 1.5 | 2.02
6 | C[C@@H](C(=O)Nc1ccc(Cl)cc1)C1CCC(c2ccnc3ccc(F)cc23)CC1 (some centres not stated) | 1.84 | 2.05 | 1.38 | 1.29 | 1.93 | 1.69
7 | O=C(Nc1ccccc1)c1cc([N+](=O)[O-])ccc1Cl | 0.848 | 0.897 | 0.645 | 1.15 | 0.832 | 1.2
8 | C1COC(NC(C2CC2)C2CC2)=N1 [Rilmenidine Phosphate] | 1.48 | 0.742 | 1.06 | 1.07 | 1.13 | 1.02
9 | CC(C(=O)O)c1ccc2c(c1)[nH]c1ccc(Cl)cc12 (configuration not stated) [Carprofen] | 1.08 | 0.684 | 0.84 | 1.38 | 0.421 | 1.11
10 | N#CCC1(n2cc(-c3ncnc4[nH]ccc34)cn2)CN(C2CCN(C(=O)c3ccnc(C(F)(F)F)c3F)CC2)C1 | 1.27 | 1.05 | 1.46 | 1.34 | 0.742 | 1.05
11 | NC(=O)c1ncn([C@@H]2O[C@H](CO)[C@@H](O)[C@H]2O)n1 [Ribavirin] | 0.706 | 0.843 | 0.599 | 0.808 | 0.875 | 0.963
12 | COc1ccc(/C=C/C(=O)Nc2ccccc2C(=O)O)cc1OC [Trans-Tranilast] | 1.43 | 0.649 | 0.604 | 1.18 | 0.865 | 0.917
13 | C[N+](C)(C)CCO.O=C([O-])C(O)C(O)C(=O)O (configuration not stated) [Choline bitartrate] | 1.35 | 1.24 | 0.973 | 1.15 | 0.96 | 1.37
14 | CC(=O)OCC(=O)[C@@]12OC(C)(C)O[C@@H]1C[C@H]1[C@@H]3C[C@H](F)C4=CC(=O)C=C[C@]4(C)[C@@]3(F)[C@@H](O)C[C@@]12C [Fluocinonide] | 1.34 | 2.13 | 2.47 | 1.51 | 0.846 | 1.99
15 | C=CC(=O)Nc1ccc2ncnc(Nc3cccc(Br)c3)c2c1 | 1.72 | 2.07 | 1.78 | 2.78 | 1.47 | 2.99
16 | O=C(Nc1cc(Cl)cc(Cl)c1O)c1c(O)c(Cl)cc(Cl)c1Cl [Oxyclozanide] | 1.04 | 0.69 | 0.929 | 0.828 | 0.649 | 1.52
17 | C[C@@H](O[C@H]1OCCN(Cc2nn(P(=O)(O)O)c(=O)[nH]2)[C@H]1c1ccc(F)cc1)c1cc(C(F)(F)F)cc(C(F)(F)F)c1 [Fosaprepitant dimeglumine salt] | 1.86 | 1.37 | 1.18 | 1.21 | 1.4 | 0.995
18 | Cc1ccc([C@@H]2O[C@H](CO)[C@@H](O)[C@H](O)[C@H]2O)cc1Cc1ccc(-c2ccc(F)cc2)s1 [Canagliflozin] | 1.32 | 1.86 | 0.716 | 1.12 | 0.807 | 1.77
19 | CC[C@H](C)C[C@H](C)CCCCCCCCC(=O)N[C@H]1C[C@@H](O)[C@@H](NCCN)NC(=O)[C@@H]2[C@@H](O)CCN2C(=O)[C@H]([C@H](O)CCN)NC(=O)[C@H]([C@H](O)[C@@H](O)c2ccc(O)cc2)NC(=O)[C@@H]2C[C@@H](O)CN2C(=O)[C@H]([C@@H](C)O)NC1=O [Caspofungin Acetate] | 2.18 | 0.866 | 1.51 | 2.42 | 1.15 | 1.86
20 | CCOc1ccc(NC(C)=O)cc1 [Phenacetin] | 1.38 | 0.916 | 1.56 | 0.94 | 0.469 | 1.83
21 | CC(C)OC(=O)C(C(=O)OC(C)C)=C1SC=CS1 [Malotilate] | 1.94 | 1.09 | 0.92 | 1.39 | 1.08 | 1.29
22 | NS(=O)(=O)c1cc2c(cc1C(F)(F)F)NC(Cc1ccccc1)NS2(=O)=O (configuration not stated) [Bendroflumethiazide] | 0.918 | 0.995 | 1.62 | 1.34 | 1.05 | 2.02
23 | CN(C)C[C@@H]1CCn2cc(c3ccccc32)C2=C(C(=O)NC2=O)c2cn(c3ccccc23)CCO1 | 3.81 | 3.95 | 4.1 | 3.89 | 3.22 | 4.42
24 | Nc1ccn(C[C@@H](CO)OCP(=O)(O)O)c(=O)n1 [Cidofovir] | 1.22 | 1.39 | 1.14 | 0.855 | 0.834 | 1.26

Row | SMILES | Euclidean distance (786-O) | Euclidean distance (A549) | Euclidean distance (DU145) | Euclidean distance (FB) | Euclidean distance (HEPG2) | Euclidean distance (OVCAR4)
25 | COc1cnc(-n2cnc(C)n2)c2[nH]cc(C(=O)C(=O)N3CCN(C(=O)c4ccccc4)CC3)c12 | 1.35 | 0.841 | 0.792 | 0.569 | 1.32 | 0.969
26 | COc1ccc(C(Cl)=C(c2ccc(OC)cc2)c2ccc(OC)cc2)cc1 [Chlorotrianisene] | 1.13 | 1.23 | 0.763 | 1.08 | 1.11 | 1.04
27 | CC(=O)CC/C=C(\C)CC/C=C(\C)CC/C=C(\C)CCC=C(C)C [Teprenone] | 1.06 | 0.693 | 0.749 | 1.12 | 1.1 | 1.23
28 | COC(=O)N[C@H](C(=O)N1CCC[C@H]1c1nc(-c2ccc3c(c2)O[C@@H](c2ccccc2)n2c-3cc3cc(-c4c[nH]c([C@@H]5CCCN5C(=O)[C@@H](NC(=O)OC)C(C)C)n4)ccc32)c[nH]1)C(C)C [Elbasvir] | 2.17 | 1.94 | 1.26 | 1.97 | 1.04 | 1.58
29 | CCCCC1=NC2(CCCC2)C(=O)N1Cc1ccc(-c2ccccc2S(=O)(=O)Nc2noc(C)c2C)c(COCC)c1 | 1.6 | 0.599 | 1.01 | 0.872 | 0.445 | 0.927
30 | COc1ccc2[nH]cc(CCNC(C)=O)c2c1 [Melatonin] | 0.969 | 0.391 | 0.808 | 0.749 | 0.681 | 0.982
31 | CCCCC[C@H](O)/C=C/[C@H]1[C@H](O)CC(=O)[C@@H]1C/C=C\CCCC(=O)O [Prostaglandin E2 (PGE2)] | 1.77 | 0.85 | 0.915 | 1.08 | 0.522 | 1.33
32 | NC(=O)N1c2ccccc2C=Cc2ccccc21 [Carbamazepine] | 1.69 | 0.483 | 1.26 | 0.984 | 1.28 | 1.59
33 | CN(CCOc1ccc(CC2SC(=O)NC2=O)cc1)c1ccccn1 (configuration not stated) [Rosiglitazone HCl] | 1.13 | 1.65 | 1.31 | 1.07 | 2.06 | 1.27
34 | Cc1c(Cc2ccc3ccccc3n2)c2cc(F)ccc2n1CC(=O)O | 1.27 | 1.14 | 0.888 | 1.16 | 2.13 | 1.52
35 | C[C@@H]1CN(C(=O)c2ccc(NC(=O)c3cc(O[C@H](C)c4c(Cl)ccc(F)c4Cl)c(N)nn3)cc2)C[C@H](C)N1 [Ensartinib (X-396) dihydrochloride] | 5.01 | 4.53 | 3.15 | 4.29 | 3.74 | 3.35
36 | NC1CCN(c2nc3c(cc2F)c(=O)c(C(=O)O)cn3-c2ccc(F)cc2F)C1 (configuration not stated) [Tosufloxacin p-Toluenesulfonate Hydrate] | 0.975 | 1.03 | 0.829 | 1.12 | 0.47 | 1.3
37 | COc1ccccc1N1CCN(CCCNc2cc(=O)n(C)c(=O)n2C)CC1 [Urapidil HCl] | 1.39 | 0.9 | 0.94 | 0.778 | 0.34 | 0.898
38 | CCC[C@@H](C=O)NC(=O)[C@H](CC(C)C)NC(=O)[C@H](CC(C)C)NC(=O)OCc1ccccc1 | 5.22 | 4.01 | 5.17 | 4.63 | 4.52 | 5.15
39 | CCCCCOc1ccc(-c2ccc(-c3ccc(C(=O)N[C@H]4C[C@@H](O)[C@@H](O)NC(=O)[C@@H]5[C@@H](O)[C@@H](C)CN5C(=O)[C@H]([C@@H](C)O)NC(=O)[C@H]([C@H](O)[C@@H](O)c5ccc(O)cc5)NC(=O)[C@@H]5C[C@@H](O)CN5C(=O)[C@H]([C@@H](C)O)NC4=O)cc3)cc2)cc1 | 0.818 | 0.702 | 1.21 | 0.749 | 1.21 | 1.01
40 | COc1ccc(CCc2nc3cc(-c4c(C)noc4C)ccc3n2C[C@H](C)N2CCOCC2)cc1Cl | 2.58 | 1.55 | 0.967 | 1.73 | 1.67 | 1.78
41 | C=CCNC1=C2C[C@@H](C)C[C@H](OC)[C@H](O)[C@@H](C)/C=C(\C)[C@H](OC(N)=O)[C@@H](OC)/C=C\C=C(/C)C(=O)NC(=CC1=O)C2=O | 2.85 | 2.95 | 4.51 | 3.47 | 3.86 | 2.72
42 | CN(C)CCC[C@@]1(c2ccc(F)cc2)OCc2cc(C#N)ccc21 [Escitalopram Oxalate] | 1.58 | 1.12 | 1.67 | 0.918 | 0.791 | 1.43
43 | CC1(C)S[C@@H]2[C@H](NC(=O)Cc3ccccc3)C(=O)N2[C@H]1C(=O)O [Penicillin G Sodium] | 1.04 | 0.576 | 1.12 | 0.979 | 0.871 | 1.93
44 | CNCC[C@@H](Oc1ccccc1C)c1ccccc1 [Atomoxetine HCl] | 1.37 | 1.23 | 0.627 | 0.866 | 0.422 | 1.22
45 | COc1ccc(-c2cc(=S)ss2)cc1 [Anethole trithione] | 1.49 | 1.04 | 1.18 | 1.03 | 0.61 | 1.06
46 | CN1C(=O)CC(c2ccccc2)C1=O (configuration not stated) [Phensuximide] | 0.788 | 1.12 | 1.01 | 0.827 | 0.849 | 0.954
47 | CCNC(=O)[C@@H]1CCCN1C(=O)[C@H](CCCNC(=N)N)NC(=O)[C@H](CC(C)C)NC(=O)[C@@H](CC(C)C)NC(=O)[C@H](Cc1ccc(O)cc1)NC(=O)[C@H](CO)NC(=O)[C@H](Cc1c[nH]c2ccccc12)NC(=O)[C@H](Cc1c[nH]cn1)NC(=O)[C@@H]1CCC(=O)N1 [Leuprorelin Acetate] | 1.85 | 1 | 1.17 | 0.933 | 0.582 | 0.958
